Compounds with a hit are over-represented: about 3.2% of the library has one in this group of screens.
VACV Venus inh – vaccinia inhibition (Venus reporter); Vaccinia virus Venus reporter expression, fluorescence; Potency, µM (highest dose often 36.5 µM), without a hit: at the top dose activity change, negative = inhibition, hits mostly inhibitors; hit rate 0.46% among 330,000; AID 720580; calls by dose curve; tested in A549 cells; further: nearly all actives have a fitted effect of over 30% in size
MARV entry inh – inhibitors of Marburg virus binding or cell entry; Marburg virus pseudotyped entry inhibition, cell reporter; Potency, µM (titrated, usually from 37.8 µM), inactives show top-dose activity change, negative = inhibition, actives largely listed as inhibitors; hit rate 1.8% among 300,000; AID 540276; calls by dose curve; tested in HEK293 cells
LASV entry inh – Lassa virus entry inhibition | Lassa virus pseudotype entry inhibition, cell reporter | Potency, µM (series often up to 37.9 µM), for the others: at the highest dose activity change, negative = inhibition, usual class: inhibitors | hit rate 1.2% among 300,000; calls by dose curve; tested in HEK293 cells; further: nearly all actives have a fitted effect of over 50% in size
FMDV antiviral – blocks foot and mouth disease virus; Potency, µM (series often up to 57.9 µM), without a hit: top-dose activity change, negative = inhibition, most hits filed as inhibitors; hit rate 1.2% among 410,000; FMDV antiviral cell-based qHTS; AID 1159524; calls by dose curve; tested in HEK293T cells; further: read-out not given here; nearly all actives have a fitted effect of over 45% in size
VACV mCherry inh – vaccinia inhibition (mCherry reporter). Vaccinia virus mCherry reporter infection, fluorescence. Potency, µM (doses to about 36.5 µM), without a hit: top-dose activity change, negative = inhibition, most hits filed as inhibitors. hit rate 0.63% among 310,000; calls by dose curve; tested in A549 cells; further: nearly all actives have a fitted effect of over 35% in size
* hit, by the source's call; [ ] = dose if it differs, or a comment. On the % scale 0 is the no-effect control and ±100 the full control effect; potency means the concentration at half of the fitted maximal effect.

`COc1ccc(CCn2c(O)c(C=Nc3ccc(F)cc3)c(=O)[nH]c2=O)cc1OC` gave FMDV antiviral 32µM*.
`CCN(CC)c1ccc(/C=N/Nc2ccc(C)cc2)c(O)c1` gave VACV Venus inh -1%, MARV entry inh 14%, LASV entry inh 5%, FMDV antiviral 7% and VACV mCherry inh -19%.
Cc1cc(Cc2ccc(N)c(C)c2)ccc1N was read as VACV Venus inh -5%, MARV entry inh 1%, LASV entry inh -1%, FMDV antiviral -3% and VACV mCherry inh inconclusive.
`O=C(CSc1nc2c([nH]c3ccccc32)c(=O)n1-c1ccccc1F)Nc1cccc(Cl)c1` gave VACV Venus inh -22%, LASV entry inh -24%[46.1 µM], FMDV antiviral -19% and VACV mCherry inh -28%.
Screening O=C(c1ccc(Cl)cc1)C1CCCN(Cc2cnn(-c3ccccc3)c2)C1 (stereo not given) returned VACV Venus inh -19%, MARV entry inh 5.6µM*, LASV entry inh -26%, FMDV antiviral -26% and VACV mCherry inh -26%.
CCN(CC)C(=O)c1cccc(-c2csc(C(C)(O)c3ccncc3)n2)c1 (stereo not given) was read as VACV Venus inh -23%, FMDV antiviral 25µM* and VACV mCherry inh 1%.
`COc1ccc2nc(C)cc(SCC(=O)N/N=C/c3cccc4ccccc34)c2c1` gave MARV entry inh inconclusive, LASV entry inh 13µM* and FMDV antiviral -20%.
For CC#CCN1C(=O)NC(c2ccccc2)C(C(=O)OCC)=C1c1ccccc1 (stereo not given) the results were MARV entry inh 7%[14.2 µM].
For O=C1C=C(C2OC(CO)C(O)C2O)C(=O)N1 (stereo not given) the results were VACV Venus inh 1%, FMDV antiviral 40µM* and VACV mCherry inh -4%.
CCOc1ccc(OCC)c(NC(=O)CN(C)S(=O)(=O)c2ccc3nc(C)sc3c2)c1 was read as VACV Venus inh -24%, MARV entry inh -3%, LASV entry inh inconclusive, FMDV antiviral 32µM* and VACV mCherry inh inconclusive.
`O=C(CC(NC(=O)c1ccccc1)c1ccccc1)OCc1nc(-c2cccc(Cl)c2)no1` (stereo not given) gave VACV Venus inh -6% and VACV mCherry inh -18%.
`Cc1ccc(S(=O)(=O)N(C)c2ccc(C(=O)N(C)Cc3nc4ccccc4c(=O)[nH]3)cc2)cc1` gave VACV Venus inh inconclusive, MARV entry inh inconclusive, LASV entry inh 6%, FMDV antiviral -13% and VACV mCherry inh inconclusive.
Screening NS(=O)(=O)c1ccc(NC(=O)c2csnn2)cc1 returned VACV Venus inh -17%, MARV entry inh 3%[46.1 µM], LASV entry inh inconclusive, FMDV antiviral 5% and VACV mCherry inh -11%.
Screening COc1ccc(-n2c(=O)c3c(c4cc(OC)ccc4n3C)n(Cc3cccc(OC)c3)c2=O)cc1 returned VACV Venus inh -11%, LASV entry inh 24%[46.1 µM], FMDV antiviral -10% and VACV mCherry inh -14%.
Screening COC(=O)C1C(=O)N(S(=O)(=O)c2ccc([N+](=O)[O-])cc2)c2ccccc21 (stereo not given) returned VACV Venus inh 5%, FMDV antiviral -13% and VACV mCherry inh inconclusive.
For N#CC1=C(N)NC(SCc2ccc(Cl)cc2)=C(C#N)C12CCCCC2 the results were VACV Venus inh inconclusive, MARV entry inh 11µM*, LASV entry inh inconclusive and FMDV antiviral 0%.
Screening CC(CC(=O)Nc1cccc(S(=O)(=O)N2CCCCC2)c1)c1ccccc1 (stereo not given) returned FMDV antiviral -11%.
Screening COC(=O)C1CCN(Cc2ccc3c(c2)CN(C(=O)c2cc4cc(F)ccc4[nH]2)CCO3)CC1 returned VACV Venus inh 1%, FMDV antiviral -22% and VACV mCherry inh -5%.
Screening COc1ccc(CNC(=O)C(=O)NCC(c2cccs2)S(=O)(=O)c2ccc(C)cc2)cc1 (stereo not given) returned VACV Venus inh -4%, LASV entry inh -25%[46.1 µM], FMDV antiviral inconclusive and VACV mCherry inh -14%.
Screening COc1ccc(OC)c(S(=O)(=O)NC2CC(=O)N(c3ccc(C)c(C)c3)C2)c1 (stereo not given) returned VACV Venus inh -10%, MARV entry inh -23%, LASV entry inh 14%, FMDV antiviral 22% and VACV mCherry inh -13%.
CC(C)CC(NC(=O)OCc1ccccc1)C(=O)NC(Cc1c[nH]c2ccccc12)C(=O)O (stereo not given) was read as VACV Venus inh 4%, FMDV antiviral -24% and VACV mCherry inh -6%.
For COc1cc2[nH]c(=O)n(CCCC(=O)NCCc3ccccc3)c(=O)c2cc1OC the results were VACV Venus inh -21%, MARV entry inh inconclusive, LASV entry inh 1.4µM*, FMDV antiviral -7% and VACV mCherry inh -26%.
Screening O=C1[C@H]2[C@H]3[C@H](O)[C@H](O)C/C(=N\OCc4ccccc4)[C@H]3CC[C@H]2C(=O)N1Cc1ccc2c(c1)OCO2 returned MARV entry inh -38%[14.2 µM].
Screening COc1ccccc1Nc1c2c(nc3ccc(NC(=O)/C=C/c4cccc(OC)c4OC)cc13)CCCC2 returned VACV Venus inh inconclusive, MARV entry inh inconclusive, LASV entry inh -20%[46.1 µM], FMDV antiviral -27% and VACV mCherry inh inconclusive.
`Cc1cc(C(=O)N/N=C/c2ccc([N+](=O)[O-])s2)c2ccccc2n1` gave VACV Venus inh 28µM*, MARV entry inh inconclusive, LASV entry inh inconclusive, FMDV antiviral -16% and VACV mCherry inh 10µM*.
Screening CCOc1ccc(CNC(=O)c2cccc(NC(=O)N3CCSc4ncccc43)c2)cc1OC returned VACV Venus inh -9%, LASV entry inh inconclusive, FMDV antiviral 14µM* and VACV mCherry inh -9%.
Screening Cc1cccc(NC(=O)CSc2nc3ccccc3c3nc(CCc4c(C)n[nH]c4C)nn23)c1 returned VACV Venus inh -16%, MARV entry inh 18µM*, LASV entry inh inconclusive, FMDV antiviral inconclusive and VACV mCherry inh -29%.
Screening COc1ccc(NC(=O)CCC(=O)N2CCCC2)c([N+](=O)[O-])c1 returned FMDV antiviral 6%.
For CC(C)[C@@H]1[C@H]2CC[C@H](C2)[C@H]1N the results were FMDV antiviral -21%.
For COC(=O)C1=C(C)N(Cc2ccccc2)C(=NCCc2c[nH]c3ccccc23)NC1c1cccc(F)c1 (stereo not given) the results were MARV entry inh -17%[14.2 µM] and LASV entry inh inconclusive.
COc1cccc(OC)c1OCCNC(C)(C)C was read as VACV Venus inh -4%, MARV entry inh -6%, LASV entry inh 1% and FMDV antiviral -21%.
CC(=O)CC(c1ccccc1)c1c(O)c2ccccc2oc1=O (stereo not given) was read as VACV Venus inh -15%, FMDV antiviral -6% and VACV mCherry inh -14%.
`COc1cc(=O)n2c(c1C(=O)N(C)Cc1nccs1)CCN(Cc1cc(C)cc(C)c1)CC2` gave VACV Venus inh -8%, FMDV antiviral -16% and VACV mCherry inh -19%.
`O=C(Nc1ccc(F)cc1F)c1ccc2c(c1)OCCO2` gave VACV Venus inh 0%, MARV entry inh 2.8µM*, LASV entry inh inconclusive, FMDV antiviral 3% and VACV mCherry inh -6%.
